# Source: PubChem BioAssay (NCATS)
# Inconclusive results are not listed. A call without a number means that no potency is given here. Calls of active or inactive are those of the source. Unless noted, the call rests on the fitted dose curve; in most records, active means well fitted curve in the direction sought with a large enough effect; inconclusive means small, poorly fitted or top-dose-only effect, or another doubt; inactive means no such curve, though single readings can be large; an effect the other way counts as inactive or inconclusive.
# Tests used:
# [1] = target: Calcium and integrin-binding protein 1 (Homo sapiens) (UniProt Q99828); experiment: Primary qHTS for Identification of Calcium Integrin Binding Protein 1 (CIB1) Competitor (AID 1508620);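 further: GST tagged CIB1 binding a fluorescein labelled alphaIIb integrin peptide tracer; top concentration of the series differs between compounds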
# Procedure, shortened: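 Fluorescence polarization competition: CIB1-GST (1 uM final) preincubated with compound 15 min at room temperature, then FITC-labeled alphaIIb peptide (100 nM final) added for another 15 min. Polarization read at Ex 480/Em 540.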
# [2] = target: Rap guanine nucleotide exchange factor 3 (Homo sapiens) (UniProt O95398); experiment: Confirmatory qHTS for agonist of cAMP-regulated guanine nucleotide exchange factor 3 (EPAC1) (AID 1645881);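 further: EPAC1 catalysed release of BODIPY-GDP from Rap1B seen as fluorescence loss; nearly all actives have a fitted effect of over 75% in size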
# [3] = target: Rap guanine nucleotide exchange factor 4 (Homo sapiens) (UniProt Q8WZA2); experiment: Confirmatory qHTS for agonist of cAMP-regulated guanine nucleotide exchange factor 4 (EPAC2) (AID 1645884);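 further: nucleotide exchange releases bodipy-GDP from Rap1 and this lowers its fluorescence; nearly all actives have a fitted effect of over 65% in size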
# [4] = target: Rap guanine nucleotide exchange factor 4 (Homo sapiens) (UniProt Q8WZA2); experiment: Confirmatory qHTS for antagonist of cAMP-regulated guanine nucleotide exchange factor 4 (EPAC2) (AID 1645885); further: nearly all actives have a fitted effect of over 25% in size
# [5] = target: Rap guanine nucleotide exchange factor 3 (Homo sapiens) (UniProt O95398); experiment: Counterscreen qHTS for antagonist of cAMP-regulated guanine nucleotide exchange factor 3 (EPAC1) (AID 1645888);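 further: fluorescence loss as bound BODIPY-GDP is released from Rap1B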
# Procedure, shortened: (§1)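 Measured: fluorescence of BODIPY-GDP bound to Rap1B, which falls as exchange proceeds. Conditions include 50 uM competing GDP, 5 and 30 min reads, and a later cAMP challenge for antagonist detection.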
# [6] = target: N-terminal Xaa-Pro-Lys N-methyltransferase 1 (Homo sapiens) (UniProt Q9BV86); experiment: Confirmatory qHTS for Inhibitors of N-terminal methyltransferase 1 (NTMT1): MTaseGlo Assay (AID 1645874); further: nearly all actives have a fitted effect of over 65% in size; further: potency means the concentration at half of the fitted maximal effect;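 on activity change, negative = inhibition: luminescence from SAH made as NTMT1 methylates SPKRIA peptide using SAM; series mostly up to about 100 µM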
# Procedure, shortened: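 qHTS format: NTMT1 125 nM, SAM 100 uM, peptide SPKRIA 1 uM final; 15 min compound preincubation, 30 min reaction at room temperature. MTase-Glo luminescence.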
# [7] = target: Glutathione peroxidase 1 (Homo sapiens) (UniProt P07203); experiment: Primary qHTS Assay for Inhibitors of Recombinant Selenoprotein Glutathione Peroxidase 1 (GPX1) (AID 1845191); further: nearly all actives have a fitted effect of over 65% in size
# Procedure, shortened: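 Recombinant GPX1 (10 nM final) was preincubated with compound for 30 min at room temperature, then reacted with 1 mM GSH, 0.5 mM CHP, 0.5 mM NADPH and 100 nM glutathione reductase; NADPH fluorescence (340/450 nm) was read at 0 and 15 min.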
# [8] = target: Rap guanine nucleotide exchange factor 3 (Homo sapiens) (UniProt O95398); experiment: Counterscreen qHTS for agonist of cAMP-regulated guanine nucleotide exchange factor 3 (EPAC1) (AID 1645889); further: nearly all actives have a fitted effect of over 40% in size
# Procedure, shortened: as §1
# [9] = target: Rap guanine nucleotide exchange factor 3 (Homo sapiens) (UniProt O95398); experiment: Confirmatory qHTS for antagonist of cAMP-regulated guanine nucleotide exchange factor 3 (EPAC1) (AID 1645880); further: nearly all actives have a fitted effect of over 55% in size; further: potency means the concentration at half of the fitted maximal effect
# Procedure, shortened: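 Nucleotide exchange uses 100 nM EPAC1, 250 nM RAP1B-BODIPY-GDP and 50 uM GDP, with compounds in a concentration-titration series. After 5 min at room temperature, fluorescence (480 nm ex/540 nm em) is read every 5 min for 30 min. Data are normalized to control ATA and DMSO.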
# [10] = qHTS for Inhibitors of Ubiquitin-specific Protease USP2a Using CHOP2 as the Reporter: K633 Counterscreen (AID 652168); further: series mostly up to about 57 µM
# Procedure, shortened: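 Cell-free interference counterscreen without USP2a: compounds pinned into enzyme-free buffer (20 mM Tris pH 8, 2 mM beta-mercaptoethanol, 0.05% Chaps), then DiUb K48-4IQF substrate added (100 nM stock); fluorescence read kinetically, Ex 525/Em 598.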
# [11] = qHTS for Inhibitors of Ubiquitin-specific Protease USP2a Using CHOP2 as the Reporter: Cytotox Assay (AID 652170); further: potency means the concentration at half of the fitted maximal effect; nearly all actives have a fitted effect of over 70% in size
# Procedure, shortened: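 HCT116 human colon cancer cells, 600 per well in DMEM with 10% FBS, exposed to compounds for 72 hr at 37 deg C. ATP measured by CellTiter-Glo luminescence, normalized to DMSO cells and no-cell background.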
# [12] = Primary qHTS for inhibitors of nuclear receptor binding SET domain protein 2 (NSD2) in an isogenic RCH-ACV NSD2 p.E1099K mutant (9B) (AID 1645876); further: potency means the concentration at half of the fitted maximal effect; nearly all actives have a fitted effect of over 70% in size
# [13] = Primary qHTS for inhibitors of nuclear receptor binding SET domain protein 2 (NSD2) in an RCH-ACV wild type WT cells (2C) (AID 1645877); further: potency means the concentration at half of the fitted maximal effect; nearly all actives have a fitted effect of over 70% in size
# [14] = qHTS drug screen for cell cycle checkpoint inhibitors in PARPi-resistant BRCA-mutant ovarian cancer cell lines. (AID 1963452; calls by dose curve); conditions: PEO1/OlaR viability, CellTiter-Glo luminescence, 96 h, stronger effect = lower value
# Procedure, shortened: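 PEO1, PEO4 and PEO1/OlaR ovarian cancer cells, 600 per well, exposed 96 h at 37C to a dilution series. Viability read by CellTiter-Glo luminescence, normalized to DMSO and empty wells; activity summarized as Z-AUC.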
# [15] = measured here: PEO1 parental Z-AUC
# Sequence of Rap guanine nucleotide exchange factor 3 (Homo sapiens) (O95398 whole entry, looked up): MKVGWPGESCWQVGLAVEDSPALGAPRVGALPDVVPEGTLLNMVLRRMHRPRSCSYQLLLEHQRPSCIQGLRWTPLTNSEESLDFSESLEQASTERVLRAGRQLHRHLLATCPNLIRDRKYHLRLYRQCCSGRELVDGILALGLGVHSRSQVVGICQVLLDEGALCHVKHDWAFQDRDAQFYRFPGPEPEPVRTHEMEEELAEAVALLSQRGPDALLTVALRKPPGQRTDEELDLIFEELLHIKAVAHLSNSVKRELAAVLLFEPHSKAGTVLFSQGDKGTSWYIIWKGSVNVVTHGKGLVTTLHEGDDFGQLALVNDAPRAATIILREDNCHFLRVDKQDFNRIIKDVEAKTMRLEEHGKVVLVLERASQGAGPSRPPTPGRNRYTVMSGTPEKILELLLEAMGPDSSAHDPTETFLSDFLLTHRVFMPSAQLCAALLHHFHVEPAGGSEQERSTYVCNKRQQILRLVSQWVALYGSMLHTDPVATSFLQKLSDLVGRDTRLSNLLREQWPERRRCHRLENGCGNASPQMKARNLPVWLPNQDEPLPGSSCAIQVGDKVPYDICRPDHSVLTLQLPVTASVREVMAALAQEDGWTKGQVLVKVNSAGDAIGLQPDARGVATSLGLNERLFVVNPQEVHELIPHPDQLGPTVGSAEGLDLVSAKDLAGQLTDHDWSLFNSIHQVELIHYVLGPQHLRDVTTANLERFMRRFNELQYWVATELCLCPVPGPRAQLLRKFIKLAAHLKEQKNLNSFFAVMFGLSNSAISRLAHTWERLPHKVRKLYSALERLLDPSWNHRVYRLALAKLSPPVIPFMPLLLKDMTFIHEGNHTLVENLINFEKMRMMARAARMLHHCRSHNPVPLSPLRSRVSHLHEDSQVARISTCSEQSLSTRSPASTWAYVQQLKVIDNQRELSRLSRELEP
# Sequence of Glutathione peroxidase 1 (Homo sapiens) (P07203 whole entry, looked up): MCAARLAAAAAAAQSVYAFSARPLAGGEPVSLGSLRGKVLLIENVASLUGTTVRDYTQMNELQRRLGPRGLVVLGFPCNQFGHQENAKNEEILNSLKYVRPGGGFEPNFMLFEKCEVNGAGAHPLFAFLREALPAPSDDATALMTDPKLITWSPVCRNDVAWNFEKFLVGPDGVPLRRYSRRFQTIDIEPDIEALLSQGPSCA
# Sequence of Calcium and integrin-binding protein 1 (Homo sapiens) (Q99828 whole entry, looked up): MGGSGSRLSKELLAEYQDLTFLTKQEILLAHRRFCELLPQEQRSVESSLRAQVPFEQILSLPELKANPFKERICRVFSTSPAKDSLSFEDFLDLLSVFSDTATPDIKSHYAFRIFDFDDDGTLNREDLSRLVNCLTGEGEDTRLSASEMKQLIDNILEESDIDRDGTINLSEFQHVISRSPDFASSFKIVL
# Sequence of Rap guanine nucleotide exchange factor 4 (Homo sapiens) (Q8WZA2 whole entry, looked up): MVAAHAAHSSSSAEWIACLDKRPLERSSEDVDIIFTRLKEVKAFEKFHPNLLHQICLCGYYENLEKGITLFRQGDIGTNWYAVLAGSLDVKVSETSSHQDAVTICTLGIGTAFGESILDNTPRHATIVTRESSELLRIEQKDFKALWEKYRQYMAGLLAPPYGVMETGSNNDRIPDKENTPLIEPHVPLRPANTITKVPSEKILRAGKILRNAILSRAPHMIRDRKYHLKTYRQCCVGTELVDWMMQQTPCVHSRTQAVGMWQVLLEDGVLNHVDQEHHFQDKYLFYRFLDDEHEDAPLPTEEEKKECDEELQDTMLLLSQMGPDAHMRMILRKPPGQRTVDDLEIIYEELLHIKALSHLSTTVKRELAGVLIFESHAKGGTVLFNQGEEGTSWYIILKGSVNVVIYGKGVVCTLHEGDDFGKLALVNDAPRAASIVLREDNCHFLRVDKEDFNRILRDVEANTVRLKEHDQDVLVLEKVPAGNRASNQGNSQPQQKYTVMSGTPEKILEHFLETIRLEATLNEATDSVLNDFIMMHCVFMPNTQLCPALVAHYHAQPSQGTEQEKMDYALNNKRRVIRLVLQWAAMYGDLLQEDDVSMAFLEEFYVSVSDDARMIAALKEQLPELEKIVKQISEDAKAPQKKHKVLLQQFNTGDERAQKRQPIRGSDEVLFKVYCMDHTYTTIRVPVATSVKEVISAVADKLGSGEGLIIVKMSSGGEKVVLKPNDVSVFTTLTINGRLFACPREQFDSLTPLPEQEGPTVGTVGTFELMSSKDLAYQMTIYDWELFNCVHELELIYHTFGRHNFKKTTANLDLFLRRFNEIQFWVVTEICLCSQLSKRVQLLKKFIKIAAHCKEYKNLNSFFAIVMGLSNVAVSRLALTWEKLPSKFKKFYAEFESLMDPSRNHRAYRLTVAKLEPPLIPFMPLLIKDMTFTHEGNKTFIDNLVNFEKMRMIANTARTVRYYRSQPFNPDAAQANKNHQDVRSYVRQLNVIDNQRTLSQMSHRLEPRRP
# Sequence of N-terminal Xaa-Pro-Lys N-methyltransferase 1 (Homo sapiens) (Q9BV86 whole entry, looked up): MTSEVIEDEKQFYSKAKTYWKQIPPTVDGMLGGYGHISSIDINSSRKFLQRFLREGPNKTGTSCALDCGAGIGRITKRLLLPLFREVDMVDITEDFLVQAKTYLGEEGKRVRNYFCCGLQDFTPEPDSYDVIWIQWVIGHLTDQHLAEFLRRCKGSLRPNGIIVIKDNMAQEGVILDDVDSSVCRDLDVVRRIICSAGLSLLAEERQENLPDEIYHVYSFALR
smiles,measurement,setting,value
O=C(CSc1nnc(-c2cccc(S(=O)(=O)N3CCCC3)c2)n1-c1ccccc1)Nc1ccc(C(=O)O)cc1,Potency,[1],inactive
same,outcome,[2],inactive
same,activation,[3],-2.44% [at 17.1 µM] (inactive)
same,"activity change, negative = inhibition",[4],-11.1% [at 12.7 µM] (inactive)
same,outcome,[5],inactive
Nc1ncnc2c1C(c1ccccc1)c1c(ccc3ccccc13)O2 (configuration not stated),Potency,[1],inactive
same,outcome,[2],inactive
same,outcome,[3],inactive
same,Potency,[4],inactive
same,outcome,[5],inactive
COc1ccc(C2=Nn3c(nnc3-c3ccccc3F)SC2)cc1OC1CCCC1,Potency,[1],inactive
same,Potency,[6],24.5 µM (active)
CC(=O)Nc1sc2c(c1-c1ccc(N3CCN(C)CC3)cc1)CCNC2,Potency,[1],inactive
same,Potency,[7],inactive
CCC(=O)NC(c1cc(Cl)c2ccccc2c1O)C(C)C (configuration not stated),Potency,[1],inactive
same,outcome,[2],inactive
same,outcome,[3],inactive
same,Potency,[4],inactive
same,outcome,[5],inactive
same,outcome,[8],inactive
CC(=O)c1ccc(N2CCN(S(=O)(=O)c3ccc4c(c3)C(Cl)(Cl)C(=O)N4)CC2)cc1,Potency,[1],inactive
same,Potency,[9],26.9 µM (active)
same,outcome,[2],inactive
same,outcome,[5],inactive
Cc1ccc(S(=O)(=O)Nc2cc(C(F)(F)F)ccc2C(=O)Nc2nc(-c3ccccc3)cs2)cc1,outcome,[10],inactive
same,Potency,[11],2.96 µM (active)
same,Potency,[1],inactive
same,Potency,[12],4.17 µM (active)
same,Potency,[13],4.17 µM (active)
same,Z-AUC,[14],0.58 (inactive)
same,Z-AUC,[14]; [15],0.184
same,Z-AUC,[14]; measured here: PEO4 Z-AUC,-0.358
O=C1Cc2cc(S(=O)(=O)N3CCNCC3)ccc2N1,Potency,[1],inactive
same,Potency,[9],inactive
same,outcome,[2],inactive
same,activation,[3],3.97% [at 17.1 µM] (inactive)
same,"activity change, negative = inhibition",[4],9.22% [at 12.7 µM] (inactive)
same,outcome,[5],inactive
CN(C(=O)c1cn2c(-c3ccc(C(F)(F)F)cc3)cnc2cn1)c1ccc(C#N)cc1,Potency,[1],inactive
same,Potency,[7],inactive
CN(C)C(=O)c1ccc(-c2cc[nH]c(=O)c2N)cc1,Potency,[1],inactive
same,Potency,[6],inactive
[2H]C([2H])(Nc1nc(-c2ccccc2C([2H])(C([2H])([2H])[2H])C([2H])([2H])[2H])ncc1C)c1ccc(-n2ccnn2)cc1,Potency,[1],inactive
same,Potency,[7],inactive
same,Z-AUC,[14],-0.917 (inactive)
same,Z-AUC,[14]; [15],-1.16
same,Z-AUC,[14]; measured here: PEO4 Z-AUC,-0.866
